The text below walks through data of ChEMBL document CHEMBL3988442, “University of Dundee, Small-Polar-MMV Screening Library” (2021).

The target in one test is T1, Aspartate--tRNA(Asp/Asn) ligase (Mycobacterium tuberculosis (strain ATCC 25618 / H37Rv)) (UniProt P9WFW3). Further: in the data most compounds retested in dose-response had high values.
T1 sequence (whole entry): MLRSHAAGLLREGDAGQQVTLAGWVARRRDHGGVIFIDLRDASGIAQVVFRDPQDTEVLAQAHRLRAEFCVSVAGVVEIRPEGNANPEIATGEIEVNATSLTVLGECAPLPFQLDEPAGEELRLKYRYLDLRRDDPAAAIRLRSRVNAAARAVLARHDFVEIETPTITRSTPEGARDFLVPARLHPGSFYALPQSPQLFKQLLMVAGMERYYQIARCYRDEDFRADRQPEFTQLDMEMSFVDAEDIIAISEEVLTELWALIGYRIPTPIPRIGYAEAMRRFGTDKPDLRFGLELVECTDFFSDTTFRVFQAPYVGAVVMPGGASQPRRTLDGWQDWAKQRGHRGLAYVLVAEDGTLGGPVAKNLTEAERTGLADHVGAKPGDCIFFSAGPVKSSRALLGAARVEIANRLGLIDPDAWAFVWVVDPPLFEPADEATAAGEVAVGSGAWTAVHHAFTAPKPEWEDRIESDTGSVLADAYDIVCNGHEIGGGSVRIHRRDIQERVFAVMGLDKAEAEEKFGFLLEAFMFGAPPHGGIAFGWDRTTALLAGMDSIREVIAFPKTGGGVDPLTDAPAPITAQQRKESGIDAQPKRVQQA
Put plainly: Assay for Asp RNA synthetase-1 from Mycobacterium tuberculosis. The format is functional. The following applies: 30 µM. Also on record: scale not given: direction of the effect not stated beside the values.
Consider `CN(C)C(=O)c1ccc(CNC(=O)NCCN(C)C2CCCC2)cc1`, for which the Percent Effect turned out to be 1.57%.
On the same count and under the same terms, for `CC(C)CN1C[C@H]2CCN(Cc3cccnc3)CC[C@H]2S1(=O)=O` the value was -4.32%; for `CC(=O)N1CCC(C(=O)N(C)[C@@H]2CCC[C@@H](N3CCCC3)[C@@H]2O)CC1`, 1.35%; for `Cc1cc(C(=O)NCC(C)N2CCc3ccccc32)no1` (stereo not given), -0.278%.
For `O=C(N1CCCCC1)N1CCN(CC(O)c2ccc(F)cc2)CC1` (stereo not given), the Percent Effect was -2.17%.
For the compound `CCc1nnc2n1CCN(Cc1ccc(C(=O)N3CCCC3)cc1)C2`, the Percent Effect was -3.93%.
For the compound `CCN(Cc1cccc(Cl)c1)Cc1nc2c(cnn2C)c(=O)[nH]1`, the Percent Effect is -2.28%.
With `O=C(CCc1cccnc1)N1CCCC(n2cncn2)C1` (stereo not given), the Percent Effect is -2.66%.
As to `Cc1nc(C)n(CC2CN(c3ncccn3)Cc3nccn3C2)n1` (stereo not given), the Percent Effect is -0.127%.
Regarding `CN(C)C(=O)N1CCn2nc(CNC(=O)CCC(F)(F)F)cc2C1`, the Percent Effect turned out to be 2.12%.
The same measure, in the same setting: next, `COc1c(C)cnc(CN2CCCCC2Cn2nc(C)nc2C)c1C` (stereo not given): -2.54%; `CN1CC(=O)N(c2cnn(C)c2)CC12CCN(Cc1nccn1C)C2` (stereo not given): -3.88%.
On to `O=C(CN1CCc2ccccc21)Nc1ccc(OC(F)F)cc1`, for which the Percent Effect was 0.418%.
Take `O=C(CN1CCCC(Cn2cncn2)C1)NCc1ccco1` (stereo not given): the Percent Effect was -4.69%.
Take `NC(=O)C(CNC(=O)Cc1ccc(F)cc1)Cc1ccc(F)cc1` (stereo not given): the Percent Effect is -1.56%.
For `COc1cccc(CN(C)C(=O)Nc2ccc3c(c2)OCCO3)c1`, the Percent Effect is 16.5%.
In the case of `CCCC(Nc1c(C#N)c(=O)n(C)c(=O)n1C)c1ccc(F)cc1F` (stereo not given), the Percent Effect is -3.88%.
Take `CN(Cc1cn2ccccc2c1C#N)C1CCCN(c2cccnn2)C1` (stereo not given): the Percent Effect was 0.694%.
For `COCc1nc(CNC2CCSCC2)no1`, the Percent Effect is -4%.
Take `Cc1nc(C)n(C2CCCN(C(=O)c3ccc(NC4CC4)nc3)C2)n1` (stereo not given): the Percent Effect was -1.66%.
On to `CS(=O)(=O)N1CCC(C(=O)NCCNc2ncccn2)CC1`, for which the Percent Effect is -0.962%.
Regarding `O=C(CCn1ccccc1=O)Nc1ccc(F)c(Cl)c1`, the Percent Effect was determined as 5.06%.
For the compound `Cc1cccnc1CNCC1(O)CCCN(Cc2ccc(F)cc2)C1=O` (stereo not given), the Percent Effect came to 0.386%.
For the compound `COc1c(C)cnc(CN2CCOC(Cn3nc(C)nc3C)C2)c1C` (stereo not given), the Percent Effect was determined as 1.63%.
In the case of `CN1CCCC1c1cccc(Cc2ccccc2F)n1` (stereo not given), the Percent Effect was -0.581%.
For the compound `CC(C)N1CCCC2(CCN(C(=O)CCCn3ccnc3)C2)C1=O` (stereo not given), the Percent Effect is -5.64%.
Regarding `c1cnn(CC2CCCN2Cc2nc(-c3ccoc3)no2)c1` (stereo not given), the Percent Effect is 0.0441%.
Regarding `Cn1cc(-c2cnc(N3CCOCC3)nc2)cc1C(=O)N1CCOCC1`, the Percent Effect is -3.52%.
In the case of `c1ccc(CCCN2CC(n3cccn3)C2)cc1`, the Percent Effect is -4.05%.
For `COc1ccccc1CC(=O)N1CCC(NCc2cc[nH]c2)CC1`, the Percent Effect is -2.74%.
Consider `Cc1nnc2n1CCN(Cc1csc(CC(=O)N(C)C)n1)C2`, for which the Percent Effect was determined as 2.24%.
In the case of `CCn1c(CN(C)C)nnc1C1CCN(Cc2cccc(OC)c2)CC1`, the Percent Effect amounted to 0.565%.
For `O=C(CN(Cc1ccccc1)CC1CCOCC1)NC(=O)NC1CC1`, the Percent Effect came out at 0.182%.
On to `CCn1ccnc1CN1CCN(Cc2ccccn2)CC1C` (stereo not given), for which the Percent Effect is -1.39%.
Turning to `Cc1nnn2c1COCC(CNC(=O)c1ccc3[nH]ccc3c1)C2` (stereo not given), the Percent Effect turned out to be 0.238%.
`CC(=O)N(Cc1ncc(C(C)C)o1)C1CCN(Cc2ncc[nH]2)C1` (stereo not given): the Percent Effect was found to be 5.3%.
Regarding `O=C(c1ccc(Cl)o1)N1CCCC(c2cc(C(F)(F)F)[nH]n2)C1` (stereo not given), the Percent Effect amounted to 3.23%.
Still for that read-out and setting: for `O=C(c1cccs1)N1CCC(n2nc(-c3ccco3)ccc2=O)CC1` the value was -0.968%.
For the compound `CC(C)c1cc(NC(=O)c2ccc(C(=O)NC(C)(C)C)cc2)[nH]n1`, the Percent Effect is -0.941%.
Turning to `CSC(C)C(=O)NCCCc1cc(N)n(-c2ccccc2)n1` (stereo not given), the Percent Effect is -3.65%.

Another test addresses Shiga toxin 2 (Escherichia coli O157:H7) (UniProt P09385+P09386). Put plainly: E. coli 0.157:H7 Shiga Toxin SOP - stx2 screening assay. In kind it is functional. Further details: scale not given: direction of the effect not stated beside the values. To be noted: 30 µM.
Take `CN(C)C(=O)c1ccc(CNC(=O)NCCN(C)C2CCCC2)cc1`: the Percent Effect is 14.3%.
`CC(C)CN1C[C@H]2CCN(Cc3cccnc3)CC[C@H]2S1(=O)=O`: the Percent Effect came to 4.22%.
In the case of `CC(=O)N1CCC(C(=O)N(C)[C@@H]2CCC[C@@H](N3CCCC3)[C@@H]2O)CC1`, the Percent Effect was -6.16%.
On the same count and under the same terms, next, `Cc1cc(C(=O)NCC(C)N2CCc3ccccc32)no1` (stereo not given): -26.5%; `O=C(N1CCCCC1)N1CCN(CC(O)c2ccc(F)cc2)CC1` (stereo not given): 31.9%; `CCc1nnc2n1CCN(Cc1ccc(C(=O)N3CCCC3)cc1)C2`: -0.0173%.
Regarding `CCN(Cc1cccc(Cl)c1)Cc1nc2c(cnn2C)c(=O)[nH]1`, the Percent Effect was 31.3%.
Turning to `O=C(CCc1cccnc1)N1CCCC(n2cncn2)C1` (stereo not given), the Percent Effect is 1.94%.
`Cc1nc(C)n(CC2CN(c3ncccn3)Cc3nccn3C2)n1` (stereo not given): the Percent Effect amounted to 11.6%.
For the compound `CN(C)C(=O)N1CCn2nc(CNC(=O)CCC(F)(F)F)cc2C1`, the Percent Effect is -7.2%.
As for `COc1c(C)cnc(CN2CCCCC2Cn2nc(C)nc2C)c1C` (stereo not given), the Percent Effect was -21.3%.
For the compound `CN1CC(=O)N(c2cnn(C)c2)CC12CCN(Cc1nccn1C)C2` (stereo not given), the Percent Effect is -23.4%.
On to `O=C(CN1CCc2ccccc21)Nc1ccc(OC(F)F)cc1`, for which the Percent Effect is -7.39%.
Still for that read-out and setting: for `O=C(CN1CCCC(Cn2cncn2)C1)NCc1ccco1` (stereo not given) the value was 14.2%; for `NC(=O)C(CNC(=O)Cc1ccc(F)cc1)Cc1ccc(F)cc1` (stereo not given), -30.7%; for `COc1cccc(CN(C)C(=O)Nc2ccc3c(c2)OCCO3)c1`, -9.02%.
For the compound `CCCC(Nc1c(C#N)c(=O)n(C)c(=O)n1C)c1ccc(F)cc1F` (stereo not given), the Percent Effect came out at 4.48%.
Consider `CN(Cc1cn2ccccc2c1C#N)C1CCCN(c2cccnn2)C1` (stereo not given), for which the Percent Effect was -75.3%.
As for `COCc1nc(CNC2CCSCC2)no1`, the Percent Effect was found to be 9.42%.
On to `Cc1nc(C)n(C2CCCN(C(=O)c3ccc(NC4CC4)nc3)C2)n1` (stereo not given), for which the Percent Effect is -7.5%.
Regarding `CS(=O)(=O)N1CCC(C(=O)NCCNc2ncccn2)CC1`, the Percent Effect was -1.12%.
The same measure, in the same setting: for `O=C(CCn1ccccc1=O)Nc1ccc(F)c(Cl)c1` the value was -7.92%; for `Cc1cccnc1CNCC1(O)CCCN(Cc2ccc(F)cc2)C1=O` (stereo not given), 4.74%.
Regarding `COc1c(C)cnc(CN2CCOC(Cn3nc(C)nc3C)C2)c1C` (stereo not given), the Percent Effect is 8.19%.
Regarding `CN1CCCC1c1cccc(Cc2ccccc2F)n1` (stereo not given), the Percent Effect is 1.7%.
With `CC(C)N1CCCC2(CCN(C(=O)CCCn3ccnc3)C2)C1=O` (stereo not given), the Percent Effect amounted to 15.9%.
The same measure, in the same setting: for `c1cnn(CC2CCCN2Cc2nc(-c3ccoc3)no2)c1` (stereo not given) the value was -0.74%.
Regarding `Cn1cc(-c2cnc(N3CCOCC3)nc2)cc1C(=O)N1CCOCC1`, the Percent Effect is -3.46%.
Still for that read-out and setting: next, `c1ccc(CCCN2CC(n3cccn3)C2)cc1`: -12.1%; `COc1ccccc1CC(=O)N1CCC(NCc2cc[nH]c2)CC1`: -11.8%.
Regarding `Cc1nnc2n1CCN(Cc1csc(CC(=O)N(C)C)n1)C2`, the Percent Effect was 5.11%.
For the compound `CCn1c(CN(C)C)nnc1C1CCN(Cc2cccc(OC)c2)CC1`, the Percent Effect was -66.9%.
For `O=C(CN(Cc1ccccc1)CC1CCOCC1)NC(=O)NC1CC1`, the Percent Effect is -31.8%.
Take `CCn1ccnc1CN1CCN(Cc2ccccn2)CC1C` (stereo not given): the Percent Effect was -13.6%.
As for `Cc1nnn2c1COCC(CNC(=O)c1ccc3[nH]ccc3c1)C2` (stereo not given), the Percent Effect is -35.3%.
The same measure, in the same setting: for `CC(=O)N(Cc1ncc(C(C)C)o1)C1CCN(Cc2ncc[nH]2)C1` (stereo not given) the value was 10.9%.
With `O=C(c1ccc(Cl)o1)N1CCCC(c2cc(C(F)(F)F)[nH]n2)C1` (stereo not given), the Percent Effect turned out to be 38.7%.
`O=C(c1cccs1)N1CCC(n2nc(-c3ccco3)ccc2=O)CC1`: the Percent Effect is 6.63%.
On the same count and under the same terms, next, `CC(C)c1cc(NC(=O)c2ccc(C(=O)NC(C)(C)C)cc2)[nH]n1`: -39.3%.
Still for that read-out and setting: next, `CSC(C)C(=O)NCCCc1cc(N)n(-c2ccccc2)n1` (stereo not given): -1.83%.
